Data as given in the supplement of paper PMC11732987, “Enantioselective OTUD7B fragment discovery through chemoproteomics screening and high-throughput optimisation” (Communications Chemistry, 2025).

Legend:
Test in all cases: log2 ratio of Biotin-Ahx-Ub-VS probe labelling (fragment/DMSO); higher = less target engagement (more negative = stronger competition), active = hit call of the paper (q ≤ 0.05, log2 ratio ≤ -1)
Settings in all cases: compound concentration: 200 uM; treatment time: 3 h
[1] = molecular target: T1, USP19 (UniProt O94966)
T1 sequence (whole entry): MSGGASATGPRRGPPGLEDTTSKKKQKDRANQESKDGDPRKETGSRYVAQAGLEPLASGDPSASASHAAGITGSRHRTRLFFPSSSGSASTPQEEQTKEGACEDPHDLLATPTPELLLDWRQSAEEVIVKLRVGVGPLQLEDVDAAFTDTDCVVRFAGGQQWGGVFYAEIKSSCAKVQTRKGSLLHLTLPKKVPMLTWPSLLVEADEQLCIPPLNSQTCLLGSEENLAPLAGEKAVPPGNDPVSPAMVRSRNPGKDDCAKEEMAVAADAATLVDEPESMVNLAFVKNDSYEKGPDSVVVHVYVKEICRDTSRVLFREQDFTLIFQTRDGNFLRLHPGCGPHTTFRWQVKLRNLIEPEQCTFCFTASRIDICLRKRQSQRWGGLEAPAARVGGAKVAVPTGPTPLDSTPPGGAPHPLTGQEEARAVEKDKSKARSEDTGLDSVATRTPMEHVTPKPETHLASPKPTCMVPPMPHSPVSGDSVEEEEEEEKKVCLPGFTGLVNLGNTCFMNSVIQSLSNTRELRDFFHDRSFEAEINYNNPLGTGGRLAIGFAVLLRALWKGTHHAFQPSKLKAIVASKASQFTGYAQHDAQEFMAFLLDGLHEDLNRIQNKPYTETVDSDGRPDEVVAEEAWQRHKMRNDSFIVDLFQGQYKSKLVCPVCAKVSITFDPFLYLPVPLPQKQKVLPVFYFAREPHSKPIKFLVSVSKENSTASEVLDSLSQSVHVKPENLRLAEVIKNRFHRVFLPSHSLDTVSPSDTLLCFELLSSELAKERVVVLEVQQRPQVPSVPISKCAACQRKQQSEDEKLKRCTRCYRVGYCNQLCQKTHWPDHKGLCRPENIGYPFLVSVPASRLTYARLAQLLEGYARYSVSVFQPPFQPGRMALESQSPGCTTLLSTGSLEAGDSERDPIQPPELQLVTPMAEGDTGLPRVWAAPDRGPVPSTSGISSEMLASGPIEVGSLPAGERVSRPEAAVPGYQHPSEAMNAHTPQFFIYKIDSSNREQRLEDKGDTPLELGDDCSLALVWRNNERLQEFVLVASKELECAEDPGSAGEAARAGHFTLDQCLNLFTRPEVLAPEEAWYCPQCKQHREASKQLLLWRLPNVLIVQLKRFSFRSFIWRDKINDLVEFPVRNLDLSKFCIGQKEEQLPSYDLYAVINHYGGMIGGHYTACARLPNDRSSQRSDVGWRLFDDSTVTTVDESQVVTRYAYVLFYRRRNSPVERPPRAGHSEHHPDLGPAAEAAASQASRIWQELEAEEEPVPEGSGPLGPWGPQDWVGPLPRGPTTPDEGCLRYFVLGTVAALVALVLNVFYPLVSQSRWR
Procedure, shortened: (§1)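 Average log2 ratios of fragment over vehicle were obtained by unpaired t-test from global-median-normalised Spectronaut label-free quantities. Proteins with ≥2 unique peptides were included. HEK293T lysate (495 µg per sample) was treated in triplicate with fragment at 200 µM or vehicle for 3 h, then with Biotin-Ahx-Ub-VS at 0.5 µM final for 1 h, and labelled DUBs were NeutrAvidin-enriched and run by diaPASEF LC-MS/MS.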

[2] = molecular target: USP24 (UniProt Q9UPU5)
Procedure, shortened: as §1

[3] = molecular target: T2, USP25 (UniProt Q9UHP3)
T2 sequence (whole entry): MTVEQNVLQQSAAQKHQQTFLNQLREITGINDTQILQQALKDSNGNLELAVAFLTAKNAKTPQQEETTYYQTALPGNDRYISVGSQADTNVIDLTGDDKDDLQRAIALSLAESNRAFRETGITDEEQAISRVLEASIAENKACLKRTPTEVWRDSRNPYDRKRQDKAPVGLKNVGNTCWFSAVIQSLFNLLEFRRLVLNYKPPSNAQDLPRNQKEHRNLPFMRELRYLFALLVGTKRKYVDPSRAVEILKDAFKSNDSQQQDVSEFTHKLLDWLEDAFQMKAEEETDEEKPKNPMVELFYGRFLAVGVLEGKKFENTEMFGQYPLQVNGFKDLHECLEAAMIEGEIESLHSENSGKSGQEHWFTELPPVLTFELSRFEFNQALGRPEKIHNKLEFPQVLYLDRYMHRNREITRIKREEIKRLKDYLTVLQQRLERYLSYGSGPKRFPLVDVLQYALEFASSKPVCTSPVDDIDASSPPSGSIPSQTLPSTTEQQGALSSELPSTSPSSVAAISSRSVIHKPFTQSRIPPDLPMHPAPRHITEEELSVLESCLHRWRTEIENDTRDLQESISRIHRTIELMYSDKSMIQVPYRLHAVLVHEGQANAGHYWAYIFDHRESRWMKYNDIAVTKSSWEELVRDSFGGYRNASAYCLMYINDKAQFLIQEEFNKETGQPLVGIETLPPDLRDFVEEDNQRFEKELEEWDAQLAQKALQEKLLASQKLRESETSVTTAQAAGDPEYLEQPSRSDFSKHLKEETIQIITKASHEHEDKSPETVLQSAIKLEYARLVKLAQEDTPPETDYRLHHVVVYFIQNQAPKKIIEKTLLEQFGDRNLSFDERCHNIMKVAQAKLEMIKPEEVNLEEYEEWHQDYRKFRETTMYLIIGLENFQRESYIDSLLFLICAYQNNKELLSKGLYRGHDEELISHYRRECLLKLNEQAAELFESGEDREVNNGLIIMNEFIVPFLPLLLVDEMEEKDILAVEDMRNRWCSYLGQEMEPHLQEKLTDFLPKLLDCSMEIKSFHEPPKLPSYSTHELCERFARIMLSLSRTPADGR
Procedure, shortened: as §1

[4] = molecular target: T3, USP28 (UniProt Q96RU2)
T3 sequence (whole entry): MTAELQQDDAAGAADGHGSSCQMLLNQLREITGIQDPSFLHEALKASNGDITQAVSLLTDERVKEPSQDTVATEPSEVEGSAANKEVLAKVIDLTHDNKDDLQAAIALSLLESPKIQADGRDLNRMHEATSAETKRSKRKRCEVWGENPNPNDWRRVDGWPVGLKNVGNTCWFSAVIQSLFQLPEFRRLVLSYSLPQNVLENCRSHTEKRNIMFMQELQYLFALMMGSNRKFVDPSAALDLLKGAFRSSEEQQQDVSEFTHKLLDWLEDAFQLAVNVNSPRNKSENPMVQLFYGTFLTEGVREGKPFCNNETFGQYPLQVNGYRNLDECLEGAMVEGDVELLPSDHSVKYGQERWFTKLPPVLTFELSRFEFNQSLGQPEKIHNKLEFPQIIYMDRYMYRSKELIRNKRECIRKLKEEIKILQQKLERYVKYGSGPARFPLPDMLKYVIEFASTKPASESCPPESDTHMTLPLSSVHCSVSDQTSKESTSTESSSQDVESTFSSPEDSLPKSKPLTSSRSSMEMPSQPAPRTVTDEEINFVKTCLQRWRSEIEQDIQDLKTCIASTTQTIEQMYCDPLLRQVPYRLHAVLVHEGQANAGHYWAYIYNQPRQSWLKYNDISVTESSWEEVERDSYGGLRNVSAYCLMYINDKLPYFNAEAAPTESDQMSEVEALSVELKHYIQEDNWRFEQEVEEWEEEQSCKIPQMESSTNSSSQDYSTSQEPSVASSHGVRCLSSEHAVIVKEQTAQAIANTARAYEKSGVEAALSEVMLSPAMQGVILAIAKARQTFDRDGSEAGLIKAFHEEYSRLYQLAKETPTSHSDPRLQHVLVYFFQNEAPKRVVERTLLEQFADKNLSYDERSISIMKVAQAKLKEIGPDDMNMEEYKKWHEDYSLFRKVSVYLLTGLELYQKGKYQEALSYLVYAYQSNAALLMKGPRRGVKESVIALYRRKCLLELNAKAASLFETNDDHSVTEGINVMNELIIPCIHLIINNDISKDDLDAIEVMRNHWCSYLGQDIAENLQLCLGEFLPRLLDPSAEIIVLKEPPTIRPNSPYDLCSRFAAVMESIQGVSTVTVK
Procedure, shortened: as §1

Measured: log2 ratio of Biotin-Ahx-Ub-VS probe labelling

Chain of USP24 (Q9UPU5 whole entry): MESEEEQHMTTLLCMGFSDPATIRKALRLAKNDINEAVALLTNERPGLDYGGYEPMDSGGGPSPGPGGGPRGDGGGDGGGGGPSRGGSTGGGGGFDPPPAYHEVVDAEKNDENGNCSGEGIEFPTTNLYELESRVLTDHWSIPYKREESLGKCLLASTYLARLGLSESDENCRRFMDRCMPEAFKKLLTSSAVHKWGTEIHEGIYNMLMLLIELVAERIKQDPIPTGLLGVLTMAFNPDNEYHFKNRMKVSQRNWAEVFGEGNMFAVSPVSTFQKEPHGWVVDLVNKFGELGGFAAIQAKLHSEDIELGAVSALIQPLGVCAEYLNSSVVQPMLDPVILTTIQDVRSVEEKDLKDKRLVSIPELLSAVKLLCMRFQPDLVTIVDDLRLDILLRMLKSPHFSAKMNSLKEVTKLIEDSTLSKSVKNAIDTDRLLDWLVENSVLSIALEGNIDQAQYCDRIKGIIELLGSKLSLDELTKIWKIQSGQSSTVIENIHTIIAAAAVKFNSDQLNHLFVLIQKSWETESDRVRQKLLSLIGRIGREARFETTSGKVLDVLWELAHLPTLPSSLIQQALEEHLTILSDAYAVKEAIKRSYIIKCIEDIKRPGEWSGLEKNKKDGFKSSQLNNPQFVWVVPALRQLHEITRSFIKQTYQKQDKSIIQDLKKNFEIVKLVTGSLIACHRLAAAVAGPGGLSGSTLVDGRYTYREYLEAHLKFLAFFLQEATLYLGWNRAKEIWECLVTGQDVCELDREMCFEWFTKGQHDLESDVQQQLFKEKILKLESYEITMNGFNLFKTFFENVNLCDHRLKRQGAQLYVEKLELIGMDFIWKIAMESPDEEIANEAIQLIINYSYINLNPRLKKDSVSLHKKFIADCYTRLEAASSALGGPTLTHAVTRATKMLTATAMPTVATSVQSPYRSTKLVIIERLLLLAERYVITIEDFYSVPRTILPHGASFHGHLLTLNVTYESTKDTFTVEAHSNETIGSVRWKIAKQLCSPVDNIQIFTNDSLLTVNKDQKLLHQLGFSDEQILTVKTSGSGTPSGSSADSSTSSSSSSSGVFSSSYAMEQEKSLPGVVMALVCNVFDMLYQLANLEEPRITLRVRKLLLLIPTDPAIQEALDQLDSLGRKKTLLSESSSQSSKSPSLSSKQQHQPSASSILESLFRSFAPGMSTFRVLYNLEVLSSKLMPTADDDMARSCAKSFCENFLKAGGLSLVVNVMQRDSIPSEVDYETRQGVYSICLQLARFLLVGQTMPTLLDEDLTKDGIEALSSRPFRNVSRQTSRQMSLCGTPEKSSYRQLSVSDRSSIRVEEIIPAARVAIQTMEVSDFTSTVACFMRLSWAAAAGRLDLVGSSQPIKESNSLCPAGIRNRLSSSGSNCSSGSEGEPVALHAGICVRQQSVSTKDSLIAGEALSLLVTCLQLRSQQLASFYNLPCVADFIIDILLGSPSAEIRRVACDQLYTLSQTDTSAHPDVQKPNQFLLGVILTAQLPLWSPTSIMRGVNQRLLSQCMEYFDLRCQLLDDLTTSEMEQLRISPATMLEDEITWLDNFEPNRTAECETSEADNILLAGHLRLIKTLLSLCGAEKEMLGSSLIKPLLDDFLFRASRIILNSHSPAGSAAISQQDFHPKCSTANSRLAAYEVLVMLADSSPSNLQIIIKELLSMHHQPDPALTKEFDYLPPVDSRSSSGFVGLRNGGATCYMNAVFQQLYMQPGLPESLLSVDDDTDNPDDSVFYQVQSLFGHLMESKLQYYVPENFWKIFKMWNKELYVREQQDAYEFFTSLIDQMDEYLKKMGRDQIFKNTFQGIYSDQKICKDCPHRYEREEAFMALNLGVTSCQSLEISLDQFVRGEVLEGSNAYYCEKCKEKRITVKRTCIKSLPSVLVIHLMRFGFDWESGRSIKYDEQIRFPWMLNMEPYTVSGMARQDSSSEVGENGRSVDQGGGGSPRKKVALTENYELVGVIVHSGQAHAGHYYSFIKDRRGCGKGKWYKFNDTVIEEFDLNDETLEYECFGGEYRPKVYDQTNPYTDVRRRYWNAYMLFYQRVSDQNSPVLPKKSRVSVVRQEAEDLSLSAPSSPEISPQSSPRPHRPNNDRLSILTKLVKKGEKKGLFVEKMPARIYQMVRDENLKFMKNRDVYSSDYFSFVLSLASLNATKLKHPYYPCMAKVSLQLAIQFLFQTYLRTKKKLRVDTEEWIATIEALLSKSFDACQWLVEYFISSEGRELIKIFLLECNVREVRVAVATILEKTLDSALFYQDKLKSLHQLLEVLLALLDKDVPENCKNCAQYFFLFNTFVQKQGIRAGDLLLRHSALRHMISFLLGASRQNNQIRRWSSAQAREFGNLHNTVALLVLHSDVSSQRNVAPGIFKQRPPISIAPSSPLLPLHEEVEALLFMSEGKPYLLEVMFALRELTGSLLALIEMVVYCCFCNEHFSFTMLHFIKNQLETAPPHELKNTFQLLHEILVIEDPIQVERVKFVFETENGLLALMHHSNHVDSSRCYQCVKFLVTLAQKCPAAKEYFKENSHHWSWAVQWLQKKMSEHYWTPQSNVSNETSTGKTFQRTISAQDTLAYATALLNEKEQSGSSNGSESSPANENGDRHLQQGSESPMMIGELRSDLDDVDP

O=C(CCl)NC1CCS(=O)(=O)c2ccccc21 (centres undefined)
inactive: [1] -0.237 | [2] -0.183 | [3] -0.461 | [4] -0.943
